Assay outcomes (PubChem BioAssay)
Mito fusion yeast – qHTS Assay for Small Molecule Inhibitors of Mitochondrial Division or Activators of Mitochondrial Fusion. S. cerevisiae fusion-defective mutant growth rescue, CellTiterGlo 48 h. Potency, µM (top dose mostly 46.1 µM), inactives show at the top dose growth rescue (activation), hits mostly activators. 0.23% of 320,000 active. AID 485298, 2010; also: % of control where 0% means no effect; nearly all actives have a fitted effect of over 45% in size
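Temperature-sensitive fusion-defective S. cerevisiae (e.g. fzo1-1, mgm1-5) were grown with compound in YPEG medium (3% ethanol, 3% glycerol) for 48 hours at 37C. Growth rescue was measured as viability by CellTiterGlo luminescence after 10 minutes at ambient.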
Abeta yeast res – qHTS for compounds that reverse cellular toxicity of Amyloid beta (A-beta) peptide in yeast: Primary Screen; yeast expressing A-beta42, growth rescue, OD600, 48 h; response scale: 0% DMSO, 100% iron-clioquinol control; Potency, µM (doses to about 46.1 µM), most hits filed as activators; 0.063% of 410,000 active; also: nearly all actives have a fitted effect of over 55% in size
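Growth rescue measured by 600 nm absorbance after 48 h yeast culture at 30 C with compound. Values normalized between DMSO and an equimolar ferric chloride plus clioquinol control.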
FUS suppressor – qHTS for Suppressors of FUS Proteinopathy: Primary screen using FUS-linked yeast assay | S. cerevisiae FUS-expressing, growth rescue, OD600, 24 h | Potency, µM (titrated, usually from 76.6 µM), actives largely listed as activators | 0.24% of 390,000 active;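 also: plate controls were DMSO vehicle for no effect and reference control for full effect; nearly all actives have a fitted effect of over 55% in size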
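Toxicity suppression screen in FUS-yeast. Cells induced with 2% galactose, starting OD 0.005, treated 24hr at 30C with compounds at multiple final concentrations; growth by OD600.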
aSyn yeast inh – qHTS of alpha-syn Inhibitors; Yeast expressing alpha-synuclein, growth rescue, BacTiter-Glo, 24 h; Potency, µM (highest dose often 46.1 µM), for inactives: top-dose growth rescue (activation), actives largely listed as activators; 0.14% of 370,000 active; also: % of control where 0% means no effect; nearly all actives have a fitted effect of over 65% in size
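Rescue of yeast growth: cells expressing toxic alpha-synuclein, induced in galactose at OD600 0.02, incubated with compound 24 h at 30 C. ATP luminescence quantified growth; inhibitors of toxicity appear as activators.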
TDP43 rescue – qHTS of TDP-43 Inhibitors. TDP-43 expressing yeast growth rescue, BacTiter-Glo, 24 h. Potency, µM (doses to about 46.1 µM), for inactives: at the top dose growth rescue (activation), most hits filed as activators. 1.8% of 410,000 active. AID 652104, 2013; also: % of control where 0% means no effect; nearly all actives have a fitted effect of over 50% in size
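Yeast cells expressing TDP-43 under galactose induction are exposed to compounds for 24 hr at 30 deg C. BacTiter-Glo luminescence measures growth, so protective compounds score as activators.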
* marks the source's active call; other numbers are inactive results; i = inactive; ? = inconclusive; · = no result given; ! = not active in a repeat; [ ] = another dose, or the depositor's remark. Shown are actives, neighbours in structure and some others; about 2.2% of the full set was active somewhere. Calls follow the shape of the dose curve; as a rule, active = well fitted curve in the direction sought with a large enough effect; inconclusive = small, poorly fitted or top-dose-only effect, or another doubt; inactive = no such curve, though single readings can be large; an effect the other way counts as inactive or inconclusive. Potency is read from the fitted curve at half-maximal effect.

SMILES	Mito fusion yeast	Abeta yeast res	FUS suppressor	aSyn yeast inh	TDP43 rescue
O=C(NNc1nc2c(F)cccc2s1)C1COc2ccccc2O1 (stereo not drawn)	-0.2%	i	i	1.6%	-12.5%[0.397 µM]
CCOc1ccc(CCNC(=O)Cc2ccccc2)cc1OCC	·	·	i	·	·
CC(=O)Nc1ccc(/C=C/c2sc3ccccc3[n+]2CCCCI)cc1	·	·	·	-3.7%	·
O=C(Cn1c(=O)nc(-c2ccccc2)c2ccccc21)N1CCN(c2ccc(F)cc2)CC1	·	i	i	·	0.0%
COc1ccc(Cc2c(-c3cccc(Cl)c3)nc3ccc(Cl)cn23)c(C)c1	·	i	i	7.9%	35.5µM*
O=C(CSCc1ccc(F)cc1)N1CCN(c2ccccc2F)CC1	·	i	i	·	?
O=C(Nc1ccc(S(=O)(=O)N2CCOCC2)cc1)C1CCN(S(=O)(=O)c2ccc(F)cc2)CC1	5.4%	i	?	-4.1%	14.1µM*
CC(C)(C)c1ccc(/C=C/C(=O)Nc2ccc3c(c2)OCCO3)cc1	14.6µM*	·	·	-43.8%	·
COc1ccc(Oc2ncnc3sccc23)cc1	2.2%	i	i	-5.6%	?
CCCCCCSc1ccc(-c2nc3ccc(C)cn3c2NCCCC)cc1OC	·	i	15.8µM*	-62.8%	-92.6%
CCOc1ccc(CCNC(=O)CCSCc2ccc(Cl)cc2)cc1OCC	·	i	i	·	21.1%
COc1ccc2nc(N3CCN(C(=O)c4ccco4)CC3)sc2c1	·	i	i	·	20µM*
COc1ccc(-c2nc3ccccc3n2Cc2ccc(C)cc2)cc1	5.3%	?	i	9.9%	3.6%
O=c1ccc(/C=C/c2ccccc2)nn1Cc1ccccc1	5.7%	i	i	9.4%	20µM*
CCOc1ccc(-c2[nH]ncc2Oc2ccccc2OC)c(O)c1	?	i	?	?	?
COC(=O)CCC(=O)Nc1sc(Cc2ccccc2)c(C)c1C(N)=O	6.3%	i	i	-6.2%	-21.7%[0.397 µM]
O=C(CN1CC[n+]2c(-c3cccs3)csc21)c1ccc(-c2ccccc2)cc1	-3.8%	i	i	-11.2%	3.55µM*
COc1ccc2c(c1)CN1CN(C3CCCC3)S(=O)(=O)CC21 (stereo not drawn)	·	·	i	·	·
Cc1ccc(/C=C2\SC(N3CCCC3)=NC2=O)cc1	12.8%	·	·	·	·
O=C(C1CCN(S(=O)(=O)N2CCOCC2)CC1)N1CCN(c2ccc(F)cc2)CC1	35.5µM*	i	i	-2.0%	-14.1%[0.397 µM]
Cc1cc[n+](CC#N)cc1	·	·	·	-5.6%	·
CCn1c2ccccc2c2cc(/C=N/n3cn[nH]c3=S)ccc21	-12.2%	i	i	16.7%	15.8µM*
Cc1nc2ccccc2c2nc3ccccc3n12	-3.0%	i	i	?	12.6µM*
CC(=O)c1c(C)oc2ccc(N(C(=O)c3ccncc3)S(=O)(=O)c3ccc(F)cc3C)cc12	·	i	?	·	20µM*
CC1(C)CC(=O)c2cc(C(=O)Nc3ccccc3)c(=O)[nH]c2C1	·	·	·	1.9%	·
SMILES	Mito fusion yeast	Abeta yeast res	FUS suppressor	aSyn yeast inh	TDP43 rescue
CC(C)NC(=O)NC(=O)COC(=O)c1ccc(OC(F)(F)F)cc1	-11.9%	10µM*	·	6.5%	?
O=C(NC1CCCC1)C1(C(=O)C2CC2)CC(c2ccccn2)=NO1 (stereo not drawn)	·	·	i	·	·
Nc1ccc2c(c1)C(=O)C(=O)c1ccccc1-2	-14.4%	i	i	-80.9%	-91.8%
COc1ccc2c(c1)CC[C@@H]1[C@@H]2CC[C@]2(C)[C@@H](C(=O)O)C[C@@H]12	?	i	i	-17.1%	20µM*
CCO[C@@H]1OC(C(=O)Nc2ccccc2)=C[C@H](c2ccc(C(F)(F)F)cc2)[C@H]1CCCO	7.5%	?	?	0.1%	12.6µM*
CCOc1ccc(Sc2cc(C(=O)NCc3ccccc3Cl)c3ccccc3n2)cc1	·	i	i	·	0.3%
Cc1cccc(-c2nnc(SCC(=O)Nc3ccc(OCc4ccccc4)cc3)n2Cc2ccco2)c1	·	·	i	·	·
Cc1ccccc1C(=O)N1CCc2c([nH]c3ccccc23)C1C(F)(F)F (stereo not drawn)	15.5%	i	i	12.7%	22.4µM*
CN(CC1COc2ccccc2O1)C(=S)Nc1ccccc1 (stereo not drawn)	·	?	i	13.9%	12.6µM*
CCCCNC(=O)C[C@@H]1C(=O)N(CCc2ccc(Cl)cc2)C2=CCCCC[C@]21C(=O)OC	·	·	i	·	·
CCOc1cccc(-c2cc(C(=O)N3N=C(C)CC3(O)C(F)F)c3ccccc3n2)c1 (stereo not drawn)	5.1%	i	i	4.9%	17.8µM*
CSc1cccc(NC(=O)c2ccc3c(c2)CCCN3S(C)(=O)=O)c1	·	i	?	·	15.0%
O=C(C1CC1)n1cc(C(=S)N2CCOCC2)c2ccccc21	-0.9%	i	i	-14.4%	3.8%
C#CCNC(=O)C[C@@H]1C(=O)N(Cc2ccc(OC)cc2)C2=CCN(C(=O)OC(C)(C)C)C[C@]21C(=O)OCC	·	·	i	·	·
O=C1CCc2cc(NS(=O)(=O)c3ccc(Br)cc3)cc3c2N1CC3	10.6%	i	i	3.16µM*	7.9%
CCOC(=O)c1cc(=O)c2ccc(OCC(=O)Nc3ccccc3)cc2o1	4.8%	i	i	15.1%	-8.6%
CC(C)N(C(=O)[C@H]1C[C@H](CC(=O)NCc2cccc(C(F)(F)F)c2)C(=O)N2CCc3c([nH]c4ccc(Cl)cc34)[C@]12C)C(C)C	·	i	i	?	35.5µM*
CCc1ccc(Nc2nc(N)nc(CSc3nc4ccccc4s3)n2)cc1	-13.3%	?	i	0.9%	25.1µM*!
Cc1cccc(NS(=O)(=O)c2ccc3c(c2)CC(C)N3C(=O)C2CCC2)c1C (stereo not drawn)	·	i	?	·	20µM*
Cc1cc(C)c2oc(-c3cccc(N)c3)nc2c1	-24.7%	i	i	6.5%	11.2µM*
O=[N+]([O-])c1nn(-c2ccc3c(c2)OCCO3)n(O)c1=NCCC1=CCCCC1	-0.6%	i	i	-0.7%	14.1µM*
Cc1cc(C)c(C)c(S(=O)(=O)N2CCC(C(=O)N3CCN(c4ccc(F)cc4)CC3)CC2)c1C	·	i	i	8.2%	?
